In PubChem BioAssay (NCATS):
Records with an inconclusive call do not appear. Unmarked numbers belong to inactive results. Calls of active or inactive are those of the source. Calls come from the whole dose curve; as a rule, active = well fitted cell-killing curve with a large enough effect; inconclusive = small, poorly fitted or top-dose-only effect, or effect the other way; inactive = flat fitted curve, though single readings scatter.
Potency is the fitted concentration of half-maximal effect.

Experiment: qHTS for Inhibitors of Ubiquitin-specific Protease USP2a Using CHOP2 as the Reporter: Cytotox Assay (AID 652170); note: nearly all actives have a fitted effect of over 70% in size
Conditions: HCT116 viability, CellTiter-Glo luminescence, 72 h; series mostly up to 46.1 µM; activity change, negative = cytotoxicity: at the top concentration
Text: Homeostasis of cellular proteins is maintained through a combination of synthesis and degradation. The pathway that accounts for the majority of protein degradation is the ubiquitin-proteasomal pathway. Ubiquitin (Ub) is highly conserved in all cells and the generation of a multi-Ub chain typically targets proteins for degradation by the proteasome. However, ubiquitination is highly reversible and dynamic. Deubiquitination, the reverse process, is catalyzed through the action of enzymes referred to as isopeptidases or deubiquitinating enzymes (DUBs). This group of enzymes is collectively responsible for maintaining adequate pools of free ubiquitin and regulating the ubiquitination status of cellular proteins. The class of DUBs referred to as the ubiquitin-specific proteases (USP) family functions endoproteolytically to cleave Ub chains from a wide range of protein substrates. USP2a deubiquitinates fatty acid synthase (FASN) which has recently been identified as an emerging oncology target. To identify inhibitors of USP2a a cell-free qHTS assay was employed. Confirmed qHTS active compounds were tested for cytoxicity in HCT116 cells (human colon cancer cells) using the Cell Titer Glo luciferase-coupled ATP detection system from Promega. This assays monitors cell proliferation by quantitating the amount of ATP present by luciferase, which in the presence of ATP converts […]. A compound that inhibits cell proliferation would result in a decrease in luminescence. The data were normalized to control columns representing maximum signal (cells with DMSO) and background (no cells with DMSO). The cells were cultured in DMEM with 10% FBS and plated in white solid-bottom tissue-culture treated plates. NIH Molecular Libraries Probe Centers Network [MLPCN] NIH Chemical Genomics Center [NCGC] MLSCN Grant: MH079852 PI Name: Benjamin Nicholson, Progenra Inc, Malvern, PA
5 uL of HCT116 (600 cells/well) were plated into a 1536 well plate and then incubated for 6 hr at 37 deg C, 5% CO2. Compounds are added through pinning before the plate is incubated for 72 hr at 37 deg C, 5% CO2. Then, 3 uL of Cell Titer Glo is added, the plate is left at RT for 10 min, before luminescence is detected using the ViewLux.
With `Clc1nc(CN2CCOCC2)nc2sc3c(c12)CCCC3` the “activity change, negative = cytotoxicity” value was 9.39%. For `O=C(Nc1nc(-c2ccccc2)cs1)c1ccccc1`, the “activity change, negative = cytotoxicity” value was -20%. In the case of `Cc1ccc(-c2cc(C(=O)Nc3ccccc3)c3ccccc3n2)cc1C`, the “activity change, negative = cytotoxicity” value is reported as -10.5%. In the case of `COc1ccccc1NC(=O)c1cc(-c2ccc(C)c(C)c2)nc2ccccc12`, the “activity change, negative = cytotoxicity” value is reported as -5.2%. For `Cc1ccc(S(=O)(=O)Nc2ccccc2C(=O)Nc2ncc(-c3ccccc3)s2)cc1`, the Potency was 18.7 µM (active). With `Cc1ccc(S(=O)(=O)NCCC(=O)Nc2nc(-c3ccccc3)cs2)cc1` the “activity change, negative = cytotoxicity” value was -18.8%. For `COc1ccc(NS(=O)(=O)c2ccc(C)cc2)cc1C(=O)Nc1nc(-c2ccccc2)cs1`, the “activity change, negative = cytotoxicity” value was -17.9%. In the case of `Cc1ccc(-c2cc(C(=O)O)c3cccc(C)c3n2)cc1C`, the “activity change, negative = cytotoxicity” value is reported as -6%. With `O=C(Nc1ccc([S+](=O)([O-])Nc2nccs2)cc1)C1CCNCC1` the “activity change, negative = cytotoxicity” value was 10.5%. For `Cc1ccc(-c2cc(C(=O)Nc3ccc(S(=O)(=O)NCc4nccs4)cc3)c3ccccc3n2)cc1C`, the “activity change, negative = cytotoxicity” value was -0.363%. For `Cc1ccc(-c2cc(C(=O)Nc3ccc(-n4cncn4)cc3)c3ccccc3n2)cc1C`, the “activity change, negative = cytotoxicity” value was 22.1%. For `Cc1ccc(-c2cc(C(=O)NCc3ccccc3)c3ccccc3n2)cc1C`, the “activity change, negative = cytotoxicity” value was 9.39%. In the case of `Cc1ccc(-c2cc(C(=O)Nc3ccc(S(=O)(=O)N(C)C)cc3)c3ccccc3n2)cc1C`, the “activity change, negative = cytotoxicity” value is reported as 19.9%. In the case of `Cc1ccc(S(=O)(=O)Nc2ccccc2C(=O)Nc2ccc(-c3ccccc3)nn2)cc1`, the “activity change, negative = cytotoxicity” value is reported as -14.1%. For `Cc1ccc(C(=O)[C@H]2CC[C@@H](C(=O)Nc3ccc(S(=O)(=O)Nc4nccs4)cc3)C2)cc1C`, the “activity change, negative = cytotoxicity” value was -12.7%. For `CC(=O)Nc1ccc(S(=O)(=O)Nc2nccs2)cc1`, the Potency was “inactive”. For `Cc1ccc(S(=O)(=O)Nc2cc3c(cc2C(=O)Nc2nc(-c4ccccc4)cs2)OCO3)cc1`, the Potency was 16.6 µM (active). In the case of `COc1cccc(NS(=O)(=O)c2ccc(C)cc2)c1C(=O)Nc1nc(-c2ccccc2)cs1`, the “activity change, negative = cytotoxicity” value is reported as 0.429%. For `Cc1ccc(-c2cc(C(=O)NCC[S+](=O)([O-])O)c3ccccc3n2)cc1C`, the “activity change, negative = cytotoxicity” value was -7.03%. With `Cc1ccc(S(=O)(=O)Nc2cc(C(=O)Nc3nc(-c4ccccc4)cs3)ccn2)cc1` the “activity change, negative = cytotoxicity” value was 7.9%. In the case of `O=C(Nc1ccc([S+](=O)([O-])Nc2nccs2)cc1)c1ccn[nH]1`, the “activity change, negative = cytotoxicity” value is reported as 23.5%. With `O=C(Nc1nc(-c2ccccc2)cs1)c1ccncc1NS(=O)(=O)c1cccc2cccnc12` the “activity change, negative = cytotoxicity” value was -13.3%. In the case of `Cc1ccc(S(=O)(=O)Nc2cc(C)ccc2C(=O)Nc2nc(-c3ccccc3)cs2)cc1`, the Potency is reported as 14.8 µM (active). For `Cc1ccc(S(=O)(=O)n2cc(C(=O)Nc3nc(-c4ccccc4)cs3)c3ccccc32)cc1`, the “activity change, negative = cytotoxicity” value was -24.7%. For `Cc1ccc(S(=O)(=O)Nc2cc(C(F)(F)F)ccc2C(=O)Nc2nc(-c3ccccc3)cs2)cc1`, the Potency was 2.96 µM (active). In the case of `N#Cc1ccc(N[S+](=O)([O-])c2ccc(Nc3nc(-c4ccccc4)cs3)cc2)cc1`, the “activity change, negative = cytotoxicity” value is reported as 11.4%. For `O=C(Nc1ccc(S(=O)(=O)Nc2nccs2)cc1)c1cccnc1`, the “activity change, negative = cytotoxicity” value was 19.2%. In the case of `O=C(CCc1ccccc1)Nc1ccc(S(=O)(=O)Nc2nccs2)cc1`, the “activity change, negative = cytotoxicity” value is reported as 14.4%. In the case of `COC(=O)c1ccc(NC(=O)c2cc(-c3ccc(C)c(C)c3)nc3ccccc23)cc1`, the “activity change, negative = cytotoxicity” value is reported as 1.81%. In the case of `O=C(Nc1ccc(S(=O)(=O)Nc2nccs2)cc1)[C@@H]1CC[C@H](C(=O)c2ccccc2)C1`, the “activity change, negative = cytotoxicity” value is reported as -7.7%. In the case of `Cc1ccc(S(=O)(=O)Nc2ccc(C(=O)Nc3nc(-c4ccccc4)cs3)c(Cl)c2)cc1`, the Potency is reported as 14.8 µM (active). In the case of `O=C(Nc1nc(-c2ccccc2)cs1)c1ccncc1NS(=O)(=O)c1cccnc1`, the “activity change, negative = cytotoxicity” value is reported as 14%. With `CCNC(=O)C1CCC(C(=O)Nc2ccc([S+](=O)([O-])Nc3nccs3)cc2)CC1` (stereo not given) the “activity change, negative = cytotoxicity” value was -2.91%. With `CCCCCC1CCC(C(=O)Nc2ccc(S(=O)(=O)Nc3nccs3)cc2)CC1` (stereo not given) the Potency was “inactive”. With `Cc1ccc(S(=O)(=O)Nc2cnccc2C(=O)Nc2ccc(-n3cncn3)cc2)cc1` the “activity change, negative = cytotoxicity” value was 18.3%. In the case of `O=S(=O)(Nc1nc(CN2CCOCC2)nc2sc3c(c12)CCCC3)c1ccc2ccccc2c1`, the “activity change, negative = cytotoxicity” value is reported as -7.73%. In the case of `COC(=O)c1ccccc1C(=O)Nc1nc(-c2ccccc2)cs1`, the “activity change, negative = cytotoxicity” value is reported as 4.34%. For `COc1cc(NS(=O)(=O)c2ccc(C)cc2)c(C(=O)Nc2nc(-c3ccccc3)cs2)cc1OC`, the “activity change, negative = cytotoxicity” value was 1.75%. For `O=C1CC(c2ccccc2)Cc2[nH]c(=O)c(-c3nc(-c4ccc(F)cc4)cs3)cc21` (stereo not given), the Potency was 4.18 µM (active). In the case of `Cc1ccc(-c2cc(C(=O)N3CCCCC3)c3ccccc3n2)cc1C`, the “activity change, negative = cytotoxicity” value is reported as -10.5%.
